Structures can show the parent of a compound that is named as a salt.
tested on: Danio rerio larvae Tg(actc1b:ZsGreen-LC3), 3 dpf; experiment: LC3 puncta relative area vs vehicle, without NH4Cl (log2 fold change); higher = more autophagosomes; conditions: 10 µM; treatment time 16 h; NH4Cl: none
Description: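 Transgenic Tg(actc1b:ZsGreen-map1lc3) zebrafish larvae (2 dpf) were treated for 16 h with Tocris library compounds at 10 µM (n = 12 larvae per compound). Skeletal-muscle LC3 puncta area relative to body area was measured by high-content confocal imaging before and after 4 h of 100 mM NH4Cl (autophagic flux), normalised to vehicle (DMSO), and reported as log2 fold change.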

| SMILES | LC3 puncta (log2) |
| --- | --- |
| Cc1onc(O)c1C[C@H](N)C(=O)O | 0.235 |
| N=C(N)NN [Aminoguanidine hydrochloride] | 0.471 |
| CN1[C@@H]2CC[C@H]1C[C@@H](OC(=O)c1cc(Cl)cc(Cl)c1)C2 | 0.263 |
| COC(=O)[C@@H](N)CCCNC(=N)N[N+](=O)[O-] [L-NAME hydrochloride] | -0.0167 |
| Clc1cccc(SC2CCNCC2)n1 [Anpirtoline hydrochloride] | 0.143 |
| O=C1CCCN1CC#CCN1CCCC1 [Oxotremorine sesquifumarate] | -0.285 |
| O=C(Cc1ccc(Cl)c(Cl)c1)N1CCCCC1CN1CCCC1 (configuration not stated) | 0.372 |
| CC(C)[C@@]1(NC(=O)[C@@H]2C[C@@H]3c4cccc5[nH]cc(c45)C[C@H]3N(C)C2)O[C@@]2(O)[C@@H]3CCCN3C(=O)[C@H](Cc3ccccc3)N2C1=O [Dihydroergocristine mesylate] | -0.412 |
| Cc1onc(O)c1CC(N)C(=O)O (racemic) | -0.391 |
| CN(C(=O)Cc1ccccc1)C(CN1CCCC1)c1ccccc1 (configuration not stated) [N-MPPP Hydrochloride] | 0.385 |
| CCC(Oc1ccc(Cl)cc1)C(=O)OC1C[C@H]2CC[C@@H](C1)N2C (some centres not stated) [SM-21 maleate] | 0.226 |
| C=CCN1C[C@H](C)N([C@H](c2ccc(C(=O)N(CC)CC)cc2)c2cccc(OC)c2)C[C@H]1C | 0.784 |
| c1ccc(CC(c2ccccc2)N2CCCCC2)cc1 (configuration not stated) [(?)-1-(1,2-Diphenylethyl)piperidine maleate] | 0.167 |
| C(=C\c1ccccc1)/CN1CCN(CCOC(c2ccccc2)c2ccccc2)CC1 | 0.421 |
| c1ccc2nc(N3CCNCC3)ccc2c1 [Quipazine dimaleate] | 0.115 |
| CCCN(CCC)C1CCc2cccc(O)c2C1 (configuration not stated) [8-Hydroxy-DPAT hydrobromide] | 0.14 |
| O=C(O)Cc1cccnc1C(=O)O [Homoquinolinic acid] | -0.131 |
| Cc1[nH]c2ccc(O)cc2c1CCN [2-Methyl-5-hydroxytryptamine hydrochloride] | -0.132 |
| c1ccc(C2CNCc3ccccc32)cc1 (configuration not stated) [4-Phenyl-1,2,3,4-tetrahydroisoquinoline hydrochloride] | 0.365 |
| O=c1[nH]oc2c1CCNC2 [THIP hydrochloride] | 0.233 |
| CC(CN)CC(=O)O (configuration not stated) [3-Methyl-GABA] | 0.26 |
| CC(=O)N1CC[N+](C)(C)CC1 [4-Acetyl-1,1-dimethylpiperazinium iodide] | -0.21 |
| Cn1cnc(CCN)c1 [N?-Methylhistamine dihydrochloride] | 0.287 |
| CN1C(=O)CCS(=O)(=O)C1c1ccc(Cl)cc1 (configuration not stated) [Chlormezanone] | -0.0101 |
| CCCCCCC[n+]1ccc(-c2cc[n+](CCCCCCC)cc2)cc1 [DHBP dibromide] | 0.00945 |
| Cc1nc(N)sc1CCN [Amthamine dihydrobromide] | 0.0368 |
| CS(=O)(=O)Nc1ccc(Cc2noc(-c3ccc4[nH]cc(CCN)c4c3)n2)cc1 | 0.431 |

Reference: the supplement of paper PMC12532568
